{"source": "PubChem BioAssay (NCATS)", "note": "Inconclusive results are not listed. Values without a mark were called inactive. Active and inactive are the calls of the source. Calls come from the whole dose curve. % is set by controls: 0 for no effect and ±100 for the full control effect; potency is the fitted concentration of half-maximal effect."}
{"experiment": "Confirmatory qHTS for VERO E6 Cytotoxicity Assay: Counterscreen for SARS-CoV-2 CPE Assay (AID 1508605); note: nearly all actives have a fitted effect of over 60% in size", "settings": "cell viability luminescence; series mostly up to 20 µM; activity change, negative = cytotoxic: at the top concentration", "units": {"activity change, negative = cytotoxic": "%"}}
{"smiles": "C/C(=N\\NC(=O)c1cccc(S(=O)(=O)N2CCOCC2)c1)c1cc(Cl)ccc1O", "Potency": "1000 nM (active)"}
{"smiles": "Nc1nc(Nc2ccc3c(c2)CC[C@@H](N2CCCC2)CC3)nn1-c1cc2c(nn1)-c1ccccc1CCC2", "Potency": "10000 nM (active)"}
{"smiles": "Nc1nc(OC(c2ccc(-c3cccc(F)c3)cc2)C(F)(F)F)cc(-c2ccc(C[C@H](N)C(=O)O)cc2)n1", "note": "(stereo partly drawn)", "activity change, negative = cytotoxic": -8.41}
{"smiles": "Cn1cc(-c2ccc(-c3cncc(Cl)c3N3CCC4(CCNC4=O)CC3)cc2)cn1", "activity change, negative = cytotoxic": -3.74}
{"smiles": "COC(=O)[C@]1(C)CC[C@]2(C)CC[C@]3(C)C4=CC=C5C(=CC(=O)C(O)=C5C)[C@]4(C)CC[C@@]3(C)[C@@H]2C1", "Potency": "1010 nM (active)"}
{"smiles": "O=C1NC(=O)/C(=C\\c2ccc(-c3ccc(F)cc3)o2)S1", "activity change, negative = cytotoxic": -9.25}
{"smiles": "COCCNCc1ccc(-c2cc3nccc(Oc4ccc(NC(=O)C5(C(=O)Nc6ccc(F)cc6)CC5)cc4F)c3s2)nc1", "Potency": "5010 nM (active)"}
{"smiles": "c1ccc(-c2ccc(CNc3nc(-c4ccccn4)nnc3-c3ccccc3)cc2)cc1", "Potency": "501 nM (active)"}
